# Data from PubChem BioAssay (EPA / NIEHS).
# Values joined by “and” are separate entries in the source; they are usually repeats but may differ in a detail not shown here. Identical values can stand only once. Records with an inconclusive call do not appear. A structure can be active in one record and inactive in another. Active and inactive are the calls of the source. How the source made its calls, unless noted: active means hit-call score of the fitted dose curve at least 0.9, where 1 is the maximum; inconclusive means response in the unintended direction; inactive means score below 0.9.
# What was measured:
# [1] = test system: zebrafish Androgen Receptor (AR), gene 100005148; assay: ATG_zfAR_XSP2: Attagene TRANS-FACTORIAL Multi-Species (XSP2) HepG2 Assay for zebrafish Androgen Receptor (AR) (AID 2283825);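 further: hits raise reporter mRNA above DMSO so AC50 reflects agonist-type gain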
# Experimental: ATG_XSP2_multi-species_TRANS is a cell-based, multiplexed assay created by modifying the existing Attagene TRANS-FACTORIAL system to include a panel of nuclear receptors from some or all the following species: human (Homo sapiens), mouse (Mus musculus), frog (Xenopus laevis), zebrafish (Danio rerio), chicken (Gallus gallus), and turtle (Chrysemys picta). The ECOTOX-FACTORIAL format uses HepG2, a human liver cell line, with measurements taken at 24 hours after chemical dosing in a 24-well plate. Xsp2 included 3 nM 6-alpha-fluorotestosterone and 1.5 nM norgestrel to stimulate the androgen receptor.ATG_zfAR_XSP2 is one of 29 assay components measured or calculated from the ATG_XSP2_multi-species_TRANS assay. It is designed to make measurements of mRNA induction, a form of inducible reporter, as detected with fluorescence intensity signals by Reverse transcription polymerase chain reaction (RT-PCR) and Capillary electrophoresis technology.The assay endpoint ATG_zfAR_XSP2 was analyzed in the positive analysis fitting direction relative to DMSO as the negative control and baseline of activity. […] Furthermore, this assay endpoint can be referred to as a primary readout, because this assay has produced multiple assay endpoints where this one serves a reporter gene function. […]
# [2] = target: Estrogen receptor (Homo sapiens) (UniProt P03372); assay: ATG_hERa_XSP2: Attagene TRANS-FACTORIAL Multi-Species (XSP2) HepG2 Assay for human Estrogen Receptor (ERa) (AID 2283827)
# How it was run: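 Trans-activation of exogenous human ERa-Gal4 chimera read in HepG2 as reporter transcript after 24 h exposure; medium included 3 nM 6-alpha-fluorotestosterone and 1.5 nM norgestrel. Quantified by RT-PCR with capillary electrophoresis, positive-direction fitting against DMSO.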
# [3] = target: Peroxisome proliferator-activated receptor gamma (Homo sapiens) (UniProt P37231); assay: ATG_hPPARg_XSP2: Attagene TRANS-FACTORIAL Multi-Species (XSP2) HepG2 Assay for human Peroxisome Proliferator-activated Receptor gamma (PPARg) (AID 2283829);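 further: actives raise reporter mRNA above DMSO so AC50 reflects PPARg activation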
# How it was run: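 Multiplexed transactivation in transfected HepG2 liver cells. Gal4-chimeric receptor activity reported as induced reporter transcript after 24 h.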
# [4] = target: mouse Peroxisome Proliferator-activated Receptor gamma (PPARg), Pparg (gene 19016) (UniProt P37238); assay: ATG_mPPARg_XSP2: Attagene TRANS-FACTORIAL Multi-Species (XSP2) HepG2 Assay for mouse Peroxisome Proliferator-activated Receptor gamma (PPARg) (AID 2283830);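 further: hits are gains in reporter mRNA above DMSO so AC50 marks activation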
# How it was run: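 Multiplexed TRANS reporter readout: after 24 h chemical exposure of transfected HepG2 cells (with 3 nM 6-alpha-fluorotestosterone, 1.5 nM norgestrel present), RNA reverse-transcribed, amplified, 6-FAM-labelled and resolved by capillary electrophoresis; mouse PPARg-Gal4 induction scored against DMSO.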
# [5] = target: Nuclear receptor subfamily 1 group I member 2 (Mus musculus) (UniProt O54915); assay: ATG_mPXR_XSP2: Attagene TRANS-FACTORIAL Multi-Species (XSP1) HepG2 Assay for mouse Pregnane X Receptor (PXR) (AID 2283831)
# How it was run: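 Human liver HepG2 cells expressing exogenous receptor-GAL4 chimeras were exposed to test chemicals for 24 h. Induction of reporter mRNA was scored as gain of fluorescence signal over DMSO controls.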
# [6] = test system: zebrafish Peroxisome Proliferator-activated Receptor gamma (PPARg), gene 557037; assay: ATG_zfPPARg_XSP2: Attagene TRANS-FACTORIAL Multi-Species (XSP2) HepG2 Assay for zebrafish Peroxisome Proliferator-activated Receptor gamma (PPARg) (AID 2283833);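 further: reporter mRNA from a zebrafish PPARg GAL4 chimera measured by RT-PCR and capillary electrophoresis; actives increase reporter signal over DMSO so AC50 reflects activation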
# How it was run: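 Cell-based transactivation of a chimeric zebrafish PPARg-GAL4 receptor was assessed in transiently transfected HepG2 cells after 24 h of treatment. Reporter mRNA induction, detected fluorescently after RT-PCR, was analysed in the positive direction against DMSO.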
# [7] = test system: turtle Thyroid Hormone Receptor, alpha (TRa), gene 101949057; assay: ATG_trTRa_XSP2: Attagene TRANS-FACTORIAL Multi-Species (XSP1) HepG2 Assay for turtle Thyroid Hormone Receptor, alpha (TRa) (AID 2283834);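 further: hits raise reporter mRNA over the DMSO baseline so AC50 marks activators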
# How it was run: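 Gain-of-signal reporter transcription measured in transiently transfected HepG2 at 24 h post-dose. Fluorescent RT-PCR products were resolved by capillary electrophoresis and compared with DMSO vehicle.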
# [8] = test system: frog Estrogen Receptor (ER2), gene 100174814; assay: ATG_frER2_XSP2: Attagene TRANS-FACTORIAL Multi-Species (XSP2) HepG2 Assay for frog Estrogen Receptor (ER2) (AID 2283828)
# How it was run: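 Induction of reporter mRNA, baseline set by DMSO, is the endpoint. The panel was run in transfected HepG2 cells over 24 h, with 3 nM 6-alpha-fluorotestosterone and 1.5 nM norgestrel present to stimulate androgen receptor.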
# [9] = target: zebrafish Thyroid Hormone Receptor alpha (TRa), thraa (gene 30670) (UniProt Q98867); assay: ATG_zfTRa_XSP2: Attagene TRANS-FACTORIAL Multi-Species (XSP1) HepG2 Assay for zebrafish Thyroid Hormone Receptor alpha (TRa) (AID 2283832);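 further: actives raise zebrafish TRa-Gal4 reporter transcript above DMSO baseline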
# How it was run: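 Readout is reporter mRNA induction, quantified by RT-PCR and capillary electrophoresis with fluorescent labelling, after 24 h compound exposure of transiently transfected HepG2 cells carrying NR-Gal4 chimera reporters. Activity fitted upward relative to DMSO.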
# [10] = ATG_M_61_XSP2: Attagene TRANS-FACTORIAL Multi-Species (XSP2) HepG2 Assay for M61 Transcription Factor (Internal Marker) (AID 2283835; active means hit-call score of the fitted dose curve at least 0.9, where 1 is the maximum; inactive means score below 0.9;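 further: reporter mRNA of an internal background marker read by RT-PCR and capillary electrophoresis; active means a rise in signal above the DMSO baseline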)
# How it was run: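 Signal was mRNA induction detected as fluorescence after RT-PCR and capillary electrophoresis, analysed in the gain direction with DMSO as baseline. HepG2 cells transiently carrying reporter constructs received chemicals for 24 h.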
# Estrogen receptor (Homo sapiens), sequence (P03372 whole entry, looked up, the tested form may be a part): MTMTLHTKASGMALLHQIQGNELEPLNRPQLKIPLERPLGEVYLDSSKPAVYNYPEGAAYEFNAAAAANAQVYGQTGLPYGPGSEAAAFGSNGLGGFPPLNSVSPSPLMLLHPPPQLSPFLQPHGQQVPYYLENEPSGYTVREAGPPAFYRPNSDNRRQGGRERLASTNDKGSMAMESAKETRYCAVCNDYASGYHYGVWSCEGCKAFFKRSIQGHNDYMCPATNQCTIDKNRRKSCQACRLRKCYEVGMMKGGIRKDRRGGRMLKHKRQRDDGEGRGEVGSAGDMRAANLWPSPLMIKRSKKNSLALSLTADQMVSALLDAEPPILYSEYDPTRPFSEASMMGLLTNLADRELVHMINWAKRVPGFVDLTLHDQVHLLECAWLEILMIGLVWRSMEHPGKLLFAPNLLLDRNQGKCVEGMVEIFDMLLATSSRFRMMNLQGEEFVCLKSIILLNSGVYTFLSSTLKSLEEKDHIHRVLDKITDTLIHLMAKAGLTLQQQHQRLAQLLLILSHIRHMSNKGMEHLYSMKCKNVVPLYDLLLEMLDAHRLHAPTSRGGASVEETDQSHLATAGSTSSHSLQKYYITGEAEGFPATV
# Peroxisome proliferator-activated receptor gamma (Homo sapiens), sequence (P37231 whole entry, looked up, the tested form may be a part): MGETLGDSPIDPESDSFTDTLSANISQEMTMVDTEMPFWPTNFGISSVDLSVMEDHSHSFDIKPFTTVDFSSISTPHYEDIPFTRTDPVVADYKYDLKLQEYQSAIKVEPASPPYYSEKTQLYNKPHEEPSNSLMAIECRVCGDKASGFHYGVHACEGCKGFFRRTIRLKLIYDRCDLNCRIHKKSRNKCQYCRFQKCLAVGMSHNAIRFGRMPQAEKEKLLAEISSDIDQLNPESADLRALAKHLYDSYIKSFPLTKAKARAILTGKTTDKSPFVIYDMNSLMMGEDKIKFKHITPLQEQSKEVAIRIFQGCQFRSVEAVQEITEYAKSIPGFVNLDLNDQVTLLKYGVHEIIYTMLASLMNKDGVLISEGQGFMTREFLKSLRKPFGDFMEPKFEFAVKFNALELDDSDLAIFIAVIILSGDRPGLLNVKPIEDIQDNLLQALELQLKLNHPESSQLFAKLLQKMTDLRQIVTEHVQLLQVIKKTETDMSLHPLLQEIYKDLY
# Nuclear receptor subfamily 1 group I member 2 (Mus musculus), sequence (O54915 whole entry, looked up, the tested form may be a part): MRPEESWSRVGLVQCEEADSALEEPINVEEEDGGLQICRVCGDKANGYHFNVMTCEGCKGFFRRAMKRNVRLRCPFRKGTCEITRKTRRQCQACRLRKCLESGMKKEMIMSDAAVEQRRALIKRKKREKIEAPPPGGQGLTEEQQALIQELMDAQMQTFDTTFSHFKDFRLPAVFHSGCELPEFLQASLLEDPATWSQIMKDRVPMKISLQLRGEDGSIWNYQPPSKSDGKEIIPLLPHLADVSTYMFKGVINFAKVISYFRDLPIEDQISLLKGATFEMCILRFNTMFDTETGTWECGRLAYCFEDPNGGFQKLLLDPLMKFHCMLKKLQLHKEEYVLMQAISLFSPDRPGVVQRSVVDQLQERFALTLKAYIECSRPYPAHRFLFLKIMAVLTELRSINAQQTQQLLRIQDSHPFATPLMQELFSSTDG
# mouse Peroxisome Proliferator-activated Receptor gamma (PPARg), Pparg (gene 19016), sequence (P37238 whole entry, looked up, the tested form may be a part): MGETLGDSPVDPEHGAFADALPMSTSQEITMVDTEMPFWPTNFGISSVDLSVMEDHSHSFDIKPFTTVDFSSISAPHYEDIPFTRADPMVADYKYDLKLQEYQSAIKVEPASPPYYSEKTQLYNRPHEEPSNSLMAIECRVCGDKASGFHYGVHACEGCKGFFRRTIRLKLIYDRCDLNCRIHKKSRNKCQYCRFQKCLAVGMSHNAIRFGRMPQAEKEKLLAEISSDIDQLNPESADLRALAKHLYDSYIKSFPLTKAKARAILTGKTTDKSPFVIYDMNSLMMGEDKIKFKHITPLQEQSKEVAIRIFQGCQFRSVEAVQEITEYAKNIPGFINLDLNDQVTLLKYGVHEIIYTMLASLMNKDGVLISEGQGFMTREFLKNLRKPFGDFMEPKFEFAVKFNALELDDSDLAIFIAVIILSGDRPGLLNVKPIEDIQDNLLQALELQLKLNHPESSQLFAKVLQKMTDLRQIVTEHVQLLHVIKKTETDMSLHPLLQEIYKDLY
# zebrafish Thyroid Hormone Receptor alpha (TRa), thraa (gene 30670), sequence (Q98867 whole entry, looked up, the tested form may be a part): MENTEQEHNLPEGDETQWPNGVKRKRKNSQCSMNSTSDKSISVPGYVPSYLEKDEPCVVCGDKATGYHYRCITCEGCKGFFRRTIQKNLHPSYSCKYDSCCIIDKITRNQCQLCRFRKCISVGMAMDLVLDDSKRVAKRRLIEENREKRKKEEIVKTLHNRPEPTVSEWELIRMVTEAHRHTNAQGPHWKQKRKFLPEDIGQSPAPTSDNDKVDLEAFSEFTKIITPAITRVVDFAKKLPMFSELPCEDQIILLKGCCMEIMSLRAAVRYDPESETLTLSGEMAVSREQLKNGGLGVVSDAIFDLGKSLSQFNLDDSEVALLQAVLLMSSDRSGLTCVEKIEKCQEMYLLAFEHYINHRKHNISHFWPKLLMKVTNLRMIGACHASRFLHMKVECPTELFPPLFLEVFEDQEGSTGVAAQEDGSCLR
SMILES,outcome [1],outcome [2],outcome [3],outcome [4],outcome [5],outcome [6],outcome [7],outcome [8],AC50 [3],AC50 [4],outcome [9],outcome [10],AC50 [2],AC50 [8],AC50 [5]
CCCc1cc(=O)[nH]c(=S)[nH]1,inactive,inactive,inactive,inactive,inactive,inactive,inactive,,,,,,,,
CC(C)(C)c1cc(O)c(C(C)(C)C)cc1O,,inactive,,,,inactive,,inactive,42.7 µM (active),57.5 µM (active),inactive,inactive,,,
CC(=O)C(C)=CC1C(C)=CCCC1(C)C (configuration not stated),,,inactive,,,inactive,inactive,,64.4 µM (active),146 µM (active) and 25.2 µM (active),,inactive,19.8 µM (active) and 21.3 µM (active),27.7 µM (active) and 14.7 µM (active),8.16 µM (active) and 12.9 µM (active)
C=CCOC(=O)c1ccccc1C(=O)OCC=C,inactive,,inactive,inactive,inactive,inactive,inactive,inactive,43.7 µM (active),44.1 µM (active),inactive,inactive,53.5 µM (active) and 100 µM (active),51.2 µM (active),27.5 µM (active)
